# Assay outcomes from PubChem.
# Sampled rows, rich in hits. Any-hit rate of the full collection: about 8.6%.
# Lassa entry = inhibitors of Lassa virus binding or entry into cells; Lassa virus pseudotyped entry inhibition, cell-based qHTS; Potency, µM (titrated, usually from 49.2 µM), for the others: top-dose activity change, negative = inhibition, most hits filed as inhibitors; actives 4.1% (n = 18,000); AID 720533
# Marburg entry = blocks Marburg virus binding or cell entry; AID 720532; Marburg virus pseudotype entry/binding inhibition, cell-based; Potency, µM (highest dose often 49.2 µM), inactives show at the highest dose activity change, negative = inhibition, actives largely listed as inhibitors; actives 6.5% (n = 18,000)
# * = called active by the depositor; ? = inconclusive; . = no result given; ! = repeats disagree; [ ] = dose if it differs, or a comment. Calls follow the shape of the full dose curve; tested in HEK293 cells. % is scaled to controls: 0 for no effect and ±100 for the full control effect; potency is read from the fitted curve at half-maximal effect.
SMILES,Lassa entry,Marburg entry
NC(N)=NCCNS(=O)(=O)c1cccc2cnccc12,15%,5%
NC(=O)c1cccc(Nc2nccc(Nc3cccc4[nH]ncc34)n2)c1,-16%,?
COC(=O)CC=C[C@@H](C)[C@@H](C=NOC[C@@H](C)[C@H](OCc1ccccc1)C(C)C)NS(=O)(=O)c1ccc(C)cc1,.,-14%[8.59 µM]
c1ccc2c(N3CCNCC3)cccc2c1,0%,?
CCCCCCN1C[C@@H](n2cc(C3CC3)nn2)[C@H](O)C[C@H]1c1ccc(OC)cc1,.,-20%
CC(Cc1cccc(C(F)(F)F)c1)NCCCc1ccccc1 (centres undefined),32µM*,14µM*
COc1ccc(C=CC2=CC3(C)CC2(C)C(c2ccc(OC)cc2)CC3=O)cc1 (centres undefined),9%[8.59 µM],-13%[8.59 µM]
COC(=O)[C@]1(CC=Cc2ccccc2)C=C[C@@H](C)[C@H](c2ccccc2Br)N1C(=O)C(F)(F)F,15%[8.59 µM],13%[8.59 µM]
C/C=C/c1ccc(O)c(OC)c1,-5%,7%
COc1ccc(CN2CCOc3ccc(CN4CCN(CCO)CC4)cc3C2)c2ccccc12,?,11µM*
CC(C)(C)OC(=O)N1CCC[C@@H]1C(O)(c1ccccc1)c1ccccc1,0%[8.59 µM],-13%[8.59 µM]
O=C(NN=C1C[C@@H](O)[C@H](O)[C@H]2[C@@H]3C(=O)N(C4CCCCC4)C(=O)[C@@H]3CC[C@H]12)OCc1ccccc1,-10%[8.59 µM],?
CC12C=C(C=Cc3ccccc3)C(C)(C1)C(c1ccccc1)CC2=O (centres undefined),-11%[8.59 µM],-4%[8.59 µM]
CC1=C[C@@H](C)OC2(C1)C(=O)N(Cc1ccc(Br)cc1)c1cccc(Br)c12 (some centres undefined),-2%[8.59 µM],4%[8.59 µM]
CC(Nc1oc(-c2ccccc2)nc1C(C)(C)C)c1ccccc1 (centres undefined),.,-5%[8.59 µM]
FC(F)(F)c1cccc(C2=CCN(CCc3ccc4ccccc4c3)CC2)c1,-1%,-1%
CCN1C(=NCc2cccc(C(F)(F)F)c2)NC(c2ccccc2)C(C(=O)OC)=C1C (centres undefined),5%[8.59 µM],?
COc1cccc2c1C(=O)c1c(O)c3c(c(O)c1C2=O)C[C@](O)(C(C)=O)C[C@H]3O[C@@H]1C[C@H](N)[C@H](O)[C@H](C)O1,1µM*,?
COC(=O)N[C@@H](c1cccc(F)c1)[C@]1(C(=O)OC)CCCC1=O,4%[8.59 µM],3%[8.59 µM]
CCOC(=O)C1=CN(CCC=C(C)C)C(=O)N(C(C)=O)C1c1ccccc1 (centres undefined),-30%[8.59 µM],57%[8.59 µM]
CCN(CC)CCNc1ccc(CO)c2sc3ccccc3c(=O)c12,3%[17.8 µM],11µM*
O=C1CCCC=C1C(CCc1ccccc1)OC(=O)c1ccc(Br)cc1 (centres undefined),9%[8.59 µM],22%[8.59 µM]
Cc1c(C(=O)NN2CCCCC2)nn(-c2ccc(Cl)cc2Cl)c1-c1ccc(Cl)cc1,16µM*,14µM*
CCn1c(=O)[nH]c2ccccc21,-2%,8%
Cc1ccc(C=CC2=C[C@]3(C)C[C@]2(C)[C@H](c2ccc(C)cc2)CC3=O)cc1,-8%[8.59 µM],-4%[8.59 µM]
SMILES,Lassa entry,Marburg entry
COc1ccc(C=CC2=C[C@]3(C)C[C@]2(C)[C@H](c2ccc(OC)cc2)CC3=O)cc1,5%[8.59 µM],4%[8.59 µM]
NCCCCCCNS(=O)(=O)c1ccc2c(Cl)cccc2c1,28µM*,13µM*
CC(C)=CCN1CC[C@]2(C)c3cc(O)ccc3C[C@H]1[C@H]2C,-29%[107 µM],?
C=C[C@@H]1C[C@@H](C=C)OP(=O)(O[C@@H](C=C)[C@@H](C)C(=O)OC)O1 (some centres undefined),9%,-24%
O=C1NC(=S)NC(=O)C1C(=O)Nc1ccccc1,-5%,10%
CCN1C(=NCCc2ccccn2)NC(c2cccc(C(F)(F)F)c2)C(C(=O)OC)=C1C (centres undefined),33%[8.59 µM],-20%[8.59 µM]
NCCNS(=O)(=O)c1cccc2c(Cl)cccc12,?,10µM*
CCCCN1CC(COCc2ccccc2)Oc2cccc(Oc3ccccc3)c2S1(=O)=O (centres undefined),4µM*,-42%
c1ccc(CCc2nc(-c3ccccc3)oc2NC2CCCCC2)cc1,-13%[8.59 µM],-13%[8.59 µM]
COC(=O)N[C@@H](c1ccco1)[C@]1(C(=O)OC)CCCC1=O,-2%[8.59 µM],?
C(=Cc1nc(-c2ccccc2)oc1Nc1ccc2ccccc2c1)c1ccccc1,-16%[8.59 µM],-1%[8.59 µM]
COc1ccc(CCN(C)CCCC(C#N)(c2cc(OC)c(OC)c(OC)c2)C(C)C)cc1OC (centres undefined),-10%,32µM*
COc1cc(C2c3cc4c(cc3C(OC3OC5COC(C)O[C@@H]5C(O)C3O)C3COC(=O)C23)OCO4)cc(OC)c1O (some centres undefined),?,1.1µM*
COc1cccc([C@H]2Oc3ccc(OC)cc3C(=NO[C@H](C)CN3CCCc4nc(C)c(C)cc43)[C@H]2O)c1,6%[8.59 µM],?
O=S1(=O)N[C@H](Cc2ccccc2)COc2cc(NCCO)ccc21,16%,20%
CN(C)CCCN1c2ccccc2Sc2ccc(C(F)(F)F)cc21,?,11µM*
CN(C)CCC(c1ccc(Br)cc1)c1ccccn1 (centres undefined),-5%,10µM*
CCN1C(=NCc2ccc(OC)cc2)NC(c2ccccc2)C(C(=O)OC)=C1C (centres undefined),10%[8.59 µM],-22%[8.59 µM]
CN(C/C=C/c1ccccc1)Cc1cccc2ccccc12,-16%[17.8 µM],3%
Fc1ccccc1-c1nc(-c2ccccc2)oc1NCc1ccccc1,-32%[8.59 µM],1%[8.59 µM]
CC#C[C@]1(O)CC[C@H]2[C@@H]3CCC4=CC(=O)CCC4=C3[C@@H](c3ccc(N(C)C)cc3)C[C@@]21C,32µM*,?
OC(CN1CCN(c2cccc(Cl)c2)CC1)C(c1ccccc1)c1ccccc1 (centres undefined),28µM*,35µM*
OCc1ccc(-c2nn(Cc3ccccc3)c3ccccc23)o1,?,14µM*
CN1[C@@H]2CC[C@H]1CC(OC(=O)C(O)c1ccccc1)C2 (some centres undefined),-4%,12%
Oc1cc(O)cc(/C=C/c2ccc(O)c(O)c2)c1,22µM*,20µM*!
SMILES,Lassa entry,Marburg entry
O=C(NC[C@@H]1CCCN2CCCC[C@H]12)c1cnn(-c2nccc(-c3cc4ccccc4o3)n2)c1C1CC1,?,11µM*
N[C@H](C(=O)O)[C@@H](O)c1ccc(O)c(O)c1,?,1.3µM*
COc1ccc(NC(=O)c2cc(OCCCN(C)C)nn2Cc2ccccc2)cc1,?,8.9µM*
COC(=O)C1=C(C)N(Cc2ccccc2)C(=NCC2CC2)NC1c1ccc(Br)cc1 (centres undefined),24%[8.59 µM],-10%[8.59 µM]
Fc1ccc([C@H]2CCNC[C@H]2COc2ccc3c(c2)OCO3)cc1,?,11µM*
O=C(Nc1n[nH]c2nnc(-c3cccnc3)cc12)C1CC1,-25%,?
